# TLR9-MyD88 inh: blocks human TLR9 binding to MyD88. Q9NR96+Q99836. CHO BLA complementation TLR9-MyD88, CCF4 FRET ratio. inhibition, % at 4.98 µM. 0.21% of 340,000 active;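 active means inhibition above the mean over all tested compounds plus 3 SD, cut at about 21% in these data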;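 further: 0% = DMSO only wells and 100% = clavulanate BLA inhibitor control wells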
# Target sequence (Q99836 whole entry, looked up): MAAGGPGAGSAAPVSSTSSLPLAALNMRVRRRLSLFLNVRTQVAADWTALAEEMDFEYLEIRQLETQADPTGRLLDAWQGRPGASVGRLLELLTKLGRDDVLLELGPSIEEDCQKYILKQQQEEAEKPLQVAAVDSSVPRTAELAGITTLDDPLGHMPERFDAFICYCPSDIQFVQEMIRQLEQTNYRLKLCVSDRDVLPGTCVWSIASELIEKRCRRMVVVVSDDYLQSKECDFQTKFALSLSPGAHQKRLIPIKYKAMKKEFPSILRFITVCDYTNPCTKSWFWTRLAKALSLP
# Target sequence (Q9NR96 whole entry, looked up): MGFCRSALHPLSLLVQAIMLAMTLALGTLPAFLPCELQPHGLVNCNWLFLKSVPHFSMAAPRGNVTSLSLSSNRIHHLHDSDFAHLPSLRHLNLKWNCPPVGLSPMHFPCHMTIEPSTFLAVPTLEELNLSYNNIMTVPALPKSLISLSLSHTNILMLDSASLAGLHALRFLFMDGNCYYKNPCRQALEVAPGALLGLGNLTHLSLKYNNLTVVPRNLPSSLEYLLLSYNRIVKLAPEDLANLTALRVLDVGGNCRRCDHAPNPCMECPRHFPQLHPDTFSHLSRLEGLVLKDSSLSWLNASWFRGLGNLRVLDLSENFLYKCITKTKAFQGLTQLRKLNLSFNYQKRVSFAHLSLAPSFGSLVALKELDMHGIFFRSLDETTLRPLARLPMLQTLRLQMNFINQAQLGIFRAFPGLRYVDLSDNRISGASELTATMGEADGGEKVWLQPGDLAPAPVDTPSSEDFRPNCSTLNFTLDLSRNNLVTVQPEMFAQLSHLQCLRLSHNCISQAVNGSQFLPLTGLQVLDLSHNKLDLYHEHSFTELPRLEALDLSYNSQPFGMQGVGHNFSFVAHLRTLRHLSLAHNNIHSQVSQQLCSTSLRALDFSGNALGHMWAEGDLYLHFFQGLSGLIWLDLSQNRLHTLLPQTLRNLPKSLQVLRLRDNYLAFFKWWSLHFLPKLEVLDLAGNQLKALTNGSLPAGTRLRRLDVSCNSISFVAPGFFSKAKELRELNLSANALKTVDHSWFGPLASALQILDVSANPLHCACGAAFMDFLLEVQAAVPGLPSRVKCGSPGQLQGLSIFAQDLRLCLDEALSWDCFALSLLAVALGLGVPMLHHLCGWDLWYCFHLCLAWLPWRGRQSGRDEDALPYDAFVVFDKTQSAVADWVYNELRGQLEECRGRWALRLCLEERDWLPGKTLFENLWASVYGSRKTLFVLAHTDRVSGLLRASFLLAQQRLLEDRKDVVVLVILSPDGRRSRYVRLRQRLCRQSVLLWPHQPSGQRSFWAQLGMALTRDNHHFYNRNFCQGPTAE
# TLR4-MyD88 BLA: inhibitors of human TLR4-MyD88 binding; O00206+Q99836; HeLa CL3-4 TLR4/MyD88 BLA complementation, FRET ratio; inhibition, % at 8.4 µM; 0.18% of 200,000 active; in the data active means inhibition above about 25%;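 further: 0% = vehicle and 100% = reference inhibitor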
# ABHD5 PLIN5 PPI: ABHD5-PLIN5 protein interaction inhibition | Split G. princeps luciferase complementation, luminescence, 4 h | AID 602281 | Q00G26+Q8WTS1 | inhibition, % at 4 µM | 0.78% of 360,000 active;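 active means inhibition above the mean inhibition across every tested compound plus 3 SD, cut at about 22% in these data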;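 further: 0% = DMSO only wells and the 100% control is not disclosed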
# NOD2-RIPK2 inh: blocks binding of human NOD2 to RIPK2. CHO BLA complementation NOD2-RIPK2, CCF4 ratio. inhibition, % at 4.98 µM. 0.38% of 360,000 active. AID 624267; in the data active means inhibition above about 21%;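 further: 0% = vehicle only and 100% = reference blocker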
# ABHD5-PLIN5 conf: confirmation of human ABHD5-PLIN5 interaction inhibitors; shares compounds with ABHD5 PLIN5 PPI; biochemical ABHD5-PLIN5 interaction, luminescence; inhibition, % at 4 µM; 67% of 2,200 active; AID 651612; in the data active means inhibition above about 23%;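 further: 0% = DMSO vehicle wells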
# HNF4 split-luc: HNF4 split-luciferase signal hit, counter-screen; shares compounds with ABHD5 PLIN5 PPI; HNF4 dimerization, luminescence, biochemical; inhibition, % at 4 µM; 77% of 2,200 active;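 active means mean inhibition across replicate wells exceeding the computed hit threshold, cut at about 13% in these data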;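 further: light from luciferase halves that rejoin when HNF4 fusion proteins dimerize; 0% = DMSO only wells and the 100% control is not given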
# * hit, by the source's call; nt = not tested or not shown; ! = a repeat was not active. Sampled rows, rich in hits. Any-hit rate of the full collection: about 1.2%.
SMILES,TLR9-MyD88 inh,TLR4-MyD88 BLA,ABHD5 PLIN5 PPI,NOD2-RIPK2 inh,ABHD5-PLIN5 conf,HNF4 split-luc
O=C1C(Sc2ccccc2)=C[C@@]2(O)CC[C@@H](O)[C@]1(Sc1ccccc1)[C@H]2O,nt,nt,26*,-1,33*,43*
COc1cccc(/C=C/C(=O)c2ccc(C)c([N+](=O)[O-])c2)c1,-1,6,56*,-11,102*,105*
O=C(NCc1ccc(Cl)cc1)[C@@H]1CCCN1S(=O)(=O)c1ccc(Cl)cc1,3,nt,-5,5,nt,nt
CC(C)(C)c1ccc(S(=O)(=O)NCC(=O)N2CCCC2)cc1,8,nt,4,-12,nt,nt
O=C1CC(c2ccc(Cl)cc2)Oc2ccc(Cl)cc21 (stereo not drawn),-8,nt,23*,-2,62*,33*
COc1ccc(OC)c(NC(=S)N2CCN(C(=O)C3CCCO3)CC2)c1 (stereo not drawn),3,nt,-1,1,nt,nt
C=C[C@]1(C)C[C@@H](OC(=O)CSCCN(CC)CC)[C@]2(C)C(C)CC[C@]3(CCC(=O)[C@H]32)[C@@H](C)[C@@H]1O (stereo partly drawn),1,nt,23*!,-17,33*,1
Nc1c(C(=O)N2CCCCC2)sc2nc3c(cc12)CCCC3,0,nt,-6,-3,nt,nt
N#C/C(=C\c1ccc(F)c(Br)c1)C(=O)NC1CC1,-5,nt,2,9,nt,nt
O=C(Cc1ccccc1)N1CCNCC1,-4,20,-1,-3,nt,nt
CCC(=O)Nc1cccc(C(=O)/C=C/c2ccccc2)c1,7,5,68*,8,75*,53*
Cc1ccc(S(=O)(=O)c2cnc3cc(C)nn3c2N)cc1,-3,8,8,-14,nt,nt
CCN(CC(=O)Nc1ccccc1C(F)(F)F)C(=O)CN1C(=O)NC2(CCCCC2)C1=O,-11,nt,9,-12,nt,nt
N#CCc1c(C#N)c(N)nc(N2CCN(Cc3ccc4c(c3)OCO4)CC2)c1C#N,1,-19,26*,10,2,7
Cc1nnc(SC(C)C(=O)Nc2ccc3ccccc3c2)[nH]c1=O (stereo not drawn),2,nt,-3,-16,nt,nt
COC(=O)c1ccc(CCc2cc(O)c(Br)cc2O)cc1,-6,nt,93*,-2,21,48*
NC(=O)c1ccccc1N/C=C/C(=O)c1ccc(Cl)cc1,7,-10,2,-9,nt,nt
O=c1c(-c2ccco2)nc2ccccc2n1C(c1ccccc1)c1nc2ccccc2[nH]1 (stereo not drawn),nt,nt,36*,-5,28*,16*
CN(C)CCCN(C(=O)c1ccco1)c1nc2ccc(Cl)cc2s1,8,0,24*,-7,18,10
O=C(c1nnsc1S(=O)(=O)c1ccc(Cl)cc1)N1CCOCC1,6,20,51*,21,73*,71*
CCOC(=O)c1c(-c2ccc(C)o2)csc1NC(=O)COC(=O)c1ccc(NC(N)=O)cc1,-5,-8,38*,10,21,44*
Cc1sc2nc3ccc(NCc4ccco4)nn3c(=O)c2c1C,-2,-9,31*,5,66*,77*
CC1=CC(C)(C)Nc2ccc(OC(=O)CN3C(=O)c4ccccc4C3=O)cc21,1,12,66*,10,86*,79*
Cc1cc(C)c(NC(=O)C2CCN(S(C)(=O)=O)CC2)c(C)c1,-11,nt,5,-1,nt,nt
Fc1cccc(Cc2c(-c3ccccc3)nc3ccc(Cl)cn23)c1,nt,nt,5,7,nt,nt
SMILES,TLR9-MyD88 inh,TLR4-MyD88 BLA,ABHD5 PLIN5 PPI,NOD2-RIPK2 inh,ABHD5-PLIN5 conf,HNF4 split-luc
CC1(C)CC(=O)C(C(C2=C(O)CC(C)(C)CC2=O)c2ccc(Br)s2)C(=O)C1 (stereo not drawn),3,17,67*,-5,91*,97*
C=C1C(=O)C2=CC1CCC(=O)C1(C)CCC(OC(C)=O)C(C)(C)C1CC2O (stereo not drawn),7,nt,44*,19,58*,92*
S=C(NCC1CCCO1)c1ccc(Br)cc1 (stereo not drawn),-2,nt,-8,1,nt,nt
CC(C)CN(C(=O)Cn1c(C(F)(F)F)nc2ccccc21)c1c(N)n(Cc2ccccc2)c(=O)[nH]c1=O,2,nt,2,2,nt,nt
Cc1ccccc1C(=O)NCC(=O)OC(C)C(=O)NCc1ccco1 (stereo not drawn),0,nt,25*,1,5,2
O=C(CN1C(=O)COc2ccccc21)NCCCN1CCOCC1,2,nt,3,3,nt,nt
Cc1cnc(CN(C)C(=O)c2ccc3oc(Cc4ccc(Cl)cc4)nc3c2)[nH]1,4,nt,-1,1,nt,nt
O=C1CCCC(=O)C1CS(=O)(=O)c1ccccc1,1,-4,41*,4,46*,98*
CCOC(=O)CNc1nnc(SCC(=O)OCC)[nH]c1=O,-9,-12,26*,-3,41*,83*
Cc1cc[n+](CC(=O)c2ccc3c(c2)OCCO3)cc1,-8,-1,-1,-1,nt,nt
Cc1ccc(C(=O)N/C(=C\c2ccc(-c3ccc(Br)cc3)o2)C(=O)NCCCN(C)C)cc1,3,2,36*,5,21,2
O=C(NC1CCCCC1)C(CCc1ccccc1)n1c(=O)c(-c2ccccc2)nc2ccccc21 (stereo not drawn),nt,nt,-6,-15,nt,nt
O=C(/C=C/Sc1ccccc1)c1ccc(Cl)cc1,4,3,38*,1,70*,47*
COc1cc(C(=O)Nc2cc(C)ccn2)ccc1OCC(=O)N1CCOCC1,-8,nt,-10,-8,nt,nt
CN(C)CCCN(C(=O)CCS(=O)(=O)c1ccccc1)c1nc2cc3c(cc2s1)OCO3,-12,nt,26*,6,18,49*
O=C(Cn1ncc(Cl)c(Cl)c1=O)c1ccc2c(c1)OCCO2,2,nt,1,14,nt,nt
Nc1nc2ncccn2c1-c1ccc(F)cc1,nt,nt,-5,17,nt,nt
CSc1nc2ccccc2cc1/C=C(\C#N)c1cccc(C)c1,-1,1,49*,-11,-12,1
CC(=O)Nc1ccc(C(=O)NCC2(N3CCCCC3)CCCCC2)cc1,-5,nt,-2,4,nt,nt
O=C1c2cccc3cccc(c23)C(=O)N1CC1CCN(CC(O)COc2ccc3ccccc3c2)CC1 (stereo not drawn),-5,nt,26*,12,10,1
N#Cc1ccc(C(C(=O)Nc2ccc3c(c2)OCCO3)n2c(=O)c(-c3ccco3)nc3ccccc32)cc1 (stereo not drawn),nt,nt,31*,-12,32*,8
CC(=O)Oc1cccc(N2C(=O)c3ccc(C(=O)O)cc3C2=O)c1,-7,-4,-4,-1,nt,nt
CCOCCc1c(O)nc(SC)[nH]c1=O,1,nt,2,-6,nt,nt
C=CCn1c(CSc2ccccc2[N+](=O)[O-])n[nH]c1=S,-3,nt,-17,-11,nt,nt
CC(C)(C)C(=O)Nc1ccc(NC(=O)c2ccco2)nc1,5,nt,1,-8,nt,nt

# Compound activity deposited in PubChem by The Scripps Research Institute Molecular Screening Center.
